The source of these data is PubChem BioAssay (EPA / NIEHS).

Activity calls are given as the source filed them. How the source made its calls: active means hit-call score of the fitted dose curve at least 0.9, where 1 is the maximum; inactive means score below 0.9.

Sequence of Signal transducer and activator of transcription 3 (Homo sapiens) (P40763 whole entry, looked up): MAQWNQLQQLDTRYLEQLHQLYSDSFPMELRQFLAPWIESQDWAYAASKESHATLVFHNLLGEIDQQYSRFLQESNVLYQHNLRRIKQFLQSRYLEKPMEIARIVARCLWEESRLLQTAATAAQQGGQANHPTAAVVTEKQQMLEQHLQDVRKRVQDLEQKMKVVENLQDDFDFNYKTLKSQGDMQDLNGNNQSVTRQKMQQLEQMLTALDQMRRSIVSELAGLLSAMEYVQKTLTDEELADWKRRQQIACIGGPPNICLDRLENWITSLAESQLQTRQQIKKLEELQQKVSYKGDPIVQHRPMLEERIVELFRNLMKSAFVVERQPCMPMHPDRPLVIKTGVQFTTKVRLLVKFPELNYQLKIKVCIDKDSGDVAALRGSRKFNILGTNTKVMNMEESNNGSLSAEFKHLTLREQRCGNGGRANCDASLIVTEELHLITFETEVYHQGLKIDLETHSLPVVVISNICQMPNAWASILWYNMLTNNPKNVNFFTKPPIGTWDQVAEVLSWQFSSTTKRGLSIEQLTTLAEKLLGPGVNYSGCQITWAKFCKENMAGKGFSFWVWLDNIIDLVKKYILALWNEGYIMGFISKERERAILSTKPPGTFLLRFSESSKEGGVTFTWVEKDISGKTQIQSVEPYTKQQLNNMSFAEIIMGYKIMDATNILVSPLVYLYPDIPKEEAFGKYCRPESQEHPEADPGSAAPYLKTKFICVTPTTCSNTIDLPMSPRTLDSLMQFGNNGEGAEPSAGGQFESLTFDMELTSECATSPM

In the assay the target is Signal transducer and activator of transcription 3 (Homo sapiens) (UniProt P40763). In words: ATG_STAT3_CIS: Attagene CIS-FACTORIAL HepG2 Assay for human Signal Transducer and Activator of Transcription 3 (STAT3) (AID 2282963). The conditions noted are these: HepG2, Attagene cis-factorial STAT3 reporter transcription; actives raise or lower the signal. Put shortly:
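After a 24 h compound incubation, total RNA from MRTU-transfected HepG2 cells was converted to cDNA and reporter sequences PCR-amplified, labelled and profiled by capillary electrophoresis. Gain and loss of signal were referenced to DMSO.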
With `[Cl][Nd]([Cl])[Cl]`, the molecule was classed as inactive.

On to `CC/C=C\C/C=C\C/C=C\CCCCCCCC(=O)O`, for which the call was inactive.

With `Nc1ccc(-c2ccc(F)cc2)cc1`, the call was inactive.

For `CC(=O)Oc1ccc(C(C)=O)cc1`, the molecule was called inactive.

Take `C=C(C)C(=O)OCC(C)C`: the call was inactive.

On to `O=C(Nc1ccccc1)c1ccccc1O`, for which the call was inactive.

On to `CC(C)c1ccc(C#N)cc1`, for which the outcome was inactive.

Turning to `CCCCCCCCCCC=CC#N`, the molecule was called inactive.

`O=S(=O)(O)CC(O)CCl` (centres undefined): the call was inactive.

Take `COc1ccc([C@@H]2CC(=O)c3c(O)cc(O[C@@H]4O[C@H](CO[C@@H]5O[C@@H](C)[C@H](O)[C@@H](O)[C@H]5O)[C@@H](O)[C@H](O)[C@H]4O)cc3O2)cc1OC`: the call was inactive.

Turning to `c1cc(N(CC2CO2)CC2CO2)ccc1OCC1CO1` (centres undefined), the molecule was classed as inactive.

As for `CCCCC(CC)CCC(CC(C)C)OS(=O)(=O)O` (centres undefined), the outcome was inactive.

As for `[Cl][Bi]([Cl])([c]1ccccc1)([c]1ccccc1)[c]1ccccc1`, the molecule was called inactive.

As for `O=C(O)C(c1ccc(Cl)cc1)c1ccc(Cl)cc1`, the molecule was called inactive.

On to `CC1=Nc2ccc3ccccc3c2C1(C)C`, for which the molecule was called inactive.

`O=c1c2ccccc2nnn1CCl`: the outcome was inactive.

In the case of `CN(C)c1ccc(N=Nc2ccccc2C(=O)O)cc1`, the call was inactive.

In the case of `S=C(NC1CCCCC1)NC1CCCCC1`, the molecule was called inactive.

As to `COc1cc(NC(=O)CC(C)=O)c(OC)cc1Cl`, the outcome was inactive.

Consider `O=C(/C=C/C=C/c1ccc2c(c1)OCO2)N1CCCCC1`, for which the call was inactive.

Regarding `CC(C)COC(=O)C=Cc1ccccc1`, the outcome was inactive.

For `CCN(CCO)c1cccc(C)c1`, the outcome was inactive.

`C=C[Si](OC(C)=O)(OC(C)=O)OC(C)=O`: the outcome was inactive.

Regarding `CCCC(=O)OCc1ccccc1`, the call was inactive.
